Assay results published in PubChem BioAssay (NCATS).
Active and inactive are the calls of the source. Calls follow the shape of the dose curve; as a rule, active = well fitted curve in the direction sought with a large enough effect; inconclusive = small, poorly fitted or top-dose-only effect, or effect the other way, or another doubt; inactive = no such curve, though single readings can be large or run the other way.

assay: qHTS for inhibitors of adenylyl cyclases using a fission yeast platform: a pilot screen against the NCATS LOPAC library (AID 1347410); conditions: S. pombe CHP2027, fbp1-GFP fluorescence, 18 h, yeast expressing mammalian AC9 and human GNAS; series mostly up to 57.5 µM
Excerpt: PI: Charles S. Hoffman Ph.D
Boston College, 140 Commonwealth Ave., Chestnut Hill, MA
Assay Development and Screening Technology Laboratory (ADST)
National Center for Advancing Translational Sciences (NCATS), Rockville, MD
National Institute of Health (NIH), Bethesda, Maryland
The fission yeast Schizosaccharomyces pombe uses a cAMP signaling pathway to link glucose-sensing to Protein Kinase A activity in order to regulate cell growth, sexual development, gluconeogenesis, and exit from stationary phase. Here, we describe the successful functional expression of all ten mammalian adenylyl cyclase (AC) genes, along with the human GNAS G-alpha gene in this organism. By measuring expression of a PKA-repressed fbp1-GFP reporter together with direct measurements of intracellular cAMP levels, one can detect both basal AC activity from all ten AC genes as well as GNAS-stimulated activity from eight of the nine transmembrane ACs (tmACs; AC2-AC9).
Further confirmation and validation of active compounds lead to the identification of diphenyleneiodonium chloride (DPI) as an inhibitor of basal AC activity. This fluorescence based fbp1-GFP-GNAS screening technology could facilitate the development of therapeutic compounds that target GNAS or the ACs, an area in which there is significant unmet need.
The gain-of-signal output is not substantially affected by cytotoxic compounds within the library.
Getz RA, et al., A fission yeast platform for heterologous expression of mammalian adenylyl cyclases and high throughput screening, Cellular Signaling, 2019, 60: 114-121. doi.org/10.1016/j.cellsig.2019.04.010.
PROTOCOL TABLE (as described by Inglese J, Shamu CE and Guy RK. 2007)
SEQUENCE No. (e.g., 1, 2, 3, etc.); […] (e.g., Cells, Incubation, Reagent, etc.); VALUE; DESCRIPTION.
1; Dispense growth medium; 2 uL; black, clear bottom, low base, 1536-well Aurora assay plate.
2; Compounds and control; 23 nL; Kalypsis pin tool (Wako USA) equipped with a 1536-well pin head to transfer to the assay plates.
3; Dispense yeast cells; 2 uL; CHP2027 cells.
4; Incubation; 18 hours (dark at 30C); Non-humidified microbial incubator.
5; Detector; 425V; Fluorescence; laser scanning cytometry.
NOTES (numbers refer to Sequence numbers above)
1. S. pombe growth medium EMM containing histidine, lysine, and uracil was initially dispensed into the assay plate to avoid yeast contamination using a Multidrop Combi dispenser (Thermo Fisher Scientific).
2. 10 mM stock solution of DPI (Sigma-Aldrich D2926) dissolved in DMSO was used as a 16-point dose response positive control, while 1.11 mM DPI stock solution was used as a single point max response positive control. Solvent DMSO was used as the negative control. Control DPI was transferred as a single-dose (column 3; rows 1-32; 1.11 mM stock), and multi-dose (column 4; rows 1-32; 10mM stock; 1:1.5 dilution; 16pnt titration) positive controls. Vehicle control DMSO was pinned into column 1-2, rows 1-32. Lopac compounds were pinned into columns 5-48 resulting to a final concentration range 57 µM to 78.4 nMControl DPI stock (10 mM) was prepared by dissolving 10 mg in 3.18 mL DMSO; while 1.11 mM DPI stock was prepared by mixing 100 uL of 10 mM DPI with 800 uL DMSO. To create the control plates, we initially start with a 384-well compound working plate. With a repeater pipette, (a.) 16 uL/well of 1.11 mM DPI was added to column 3; (b.) 16 uL/well of DMSO was added into rows 2-16 of column 4; (c.) 50 uL/well of DPI added to rows 1 and 2 of column 4; (d.) 32 uL serial dilution (two-thirds-fold) from rows 2 to 16 of column 4 with manual pipette. From the 384-well compound working plate, 7 uL of respective control compound was transferred to respective columns of the 1536-well compound plate using a multichannel pipette.
3. S. pombe CHP2027 (AC9-GNAS-PDE4D2) expressing fbp1-GFP cells were grown at 30C in EMM medium containing histidine, lysine, and uracil. […]

| SMILES | outcome |
| --- | --- |
| O=Nc1c(-c2c(O)[nH]c3cc(Br)ccc23)[nH]c2ccccc12 | inactive |
| O=c1cc(N2CCOCC2)oc2c(-c3ccccc3)cccc12 | inactive |
| C[C@H](Cc1ccc(O)c(O)c1)[C@@H](C)Cc1ccc(O)c(O)c1 | inactive |
| O=c1ccc2ccc(O)c(O)c2o1 | inactive |
| O=C1c2ccccc2-c2n[nH]c3cccc1c23 | inactive |
| CC1(C)NC(=O)N(c2ccc([N+](=O)[O-])c(C(F)(F)F)c2)C1=O | inactive |
| C[C@@H](N)C1CCC(C(=O)Nc2ccncc2)CC1 (stereo not given in full) | inactive |
| CCOC(=O)C1=C(O)C(=O)N(Cc2ccccc2)C1 | inactive |
| CC1(C)C(=O)N(CCN2CCC(C(=O)c3ccc(F)cc3)CC2)c2ccccc21 | inactive |
| Cc1cc(O)c2c(c1)C(=O)c1cc(O)cc(O)c1C2=O | inactive |
| CN(C)C(=O)[C@H](O)[C@H](Cc1ccccc1)NC(=O)c1cc2cc(Cl)ccc2[nH]1 | inactive |
| Nc1nc(N)c(N=O)c(OCC2CCCCC2)n1 | inactive |
| C[C@@H](c1ncncc1F)[C@](O)(Cn1cncn1)c1ccc(F)cc1F | inactive |
| CC(=O)NC[C@H]1CN(c2ccc(N3CCOCC3)c(F)c2)C(=O)O1 | inactive |
| O=C(c1ccccc1)c1ccc2n1CCC2C(=O)O (stereo not given) | inactive |
| O=C(CCc1ccc(O)cc1)c1c(O)cc(O)cc1O | inactive |
| O=c1c(O)c(-c2ccc(O)cc2O)oc2cc(O)cc(O)c12 | inactive |
| CCOC(=O)C(C)Oc1cccc2c(=O)n(CC(=O)Nc3ccc4c(c3)OCCO4)ccc12 (stereo not given) | inactive |
| O=C1c2c(O)cc(O)cc2OC(c2ccc(O)c(O)c2)C1O (stereo not given) | inactive |
| Nc1nc(OCc2ccccc2)c2[nH]cnc2n1 | inactive |

| SMILES | outcome |
| --- | --- |
| NC(=NCc1ccccc1)NC(=O)c1nc(Cl)c(N)nc1N | inactive |
| O=C1NC(=O)C(c2ccccc2[N+](=O)[O-])=C1Nc1ccc(O)c(Cl)c1 | inactive |
| O=c1c(O)c(-c2cc(O)c(O)c(O)c2)oc2cc(O)cc(O)c12 | inactive |
| CCN(CC)CCOc1ccc(Nc2ncc3cc(-c4c(Cl)cccc4Cl)c(=O)n(C)c3n2)cc1 | inactive |
| Cc1cccc(C#Cc2ccccc2)n1 | inactive |
| CNC[C@H](O)c1ccc(O)c(O)c1 | inactive |
| COc1ccc2cc([C@H](C)C(=O)O)ccc2c1 | inactive |
| O=C(O)c1cccnc1Nc1cccc(C(F)(F)F)c1 | inactive |
| Cc1cc(Cl)ccc1OCCCC(=O)NO | inactive |
| Cc1cccc(-c2[nH]ncc2-c2ccc3ncccc3n2)n1 | inactive |
| COc1cc2c(cc1OC)C1CC(=O)C(CC(C)C)CN1CC2 (stereo not given) | inactive |
| COc1ccccc1N1CCN(CCN(C(=O)C2CCCCC2)c2ccccn2)CC1 | inactive |
| c1cnc2cc3c(cc2n1)C1CNCC3C1 | inactive |
| NNc1nncc2ccccc12 | inactive |
| CC(C)c1ccc2c(c1)c(SC(C)(C)C)c(CC(C)(C)C(=O)O)n2Cc1ccc(Cl)cc1 | inactive |
| Oc1ccc2ccccc2c1SSc1c(O)ccc2ccccc12 | inactive |
| CC(=O)N1CCN(c2ccc(OC[C@H]3CO[C@](Cn4ccnc4)(c4ccc(Cl)cc4Cl)O3)cc2)CC1 | inactive |
| Oc1ccc(-c2nc(-c3ccc(F)cc3)c(-c3ccncc3)[nH]2)cc1 | inactive |
| CN(C)CCCC1(c2ccc(F)cc2)OCc2cc(C#N)ccc21 (stereo not given) | inactive |
| Clc1ccc2c(N3CCN(CCCN4CCN(c5ccnc6cc(Cl)ccc56)CC4)CC3)ccnc2c1 | inactive |
